Source: the supplement of paper PMC6555819

The sequences below were run on VDR:RXRa (NR concentration 270 nM, RXRa partner concentration 90 nM) (assay: PBM binding z-score (relative to random genomic background probes); higher = stronger binding; sequences stand for … in GC…GCGATTGACAGCGTAGAATGAAGG).
Procedure: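 Protein-binding microarray (Agilent 4x180K custom design, double-stranded 60-nt probes: 5' GC cap, 34-nt variable region, 24-nt constant primer region; full probe sequence given). Purified or IVT nuclear receptor:RXRα heterodimers (3:1 NR:RXRα, mostly 270:90 nM) or homodimers were incubated for 1 h in PBS with 2% milk and no ligand, then detected with Alexa488 antibodies. Fluorescence from o1-orientation probes (~5 replicates averaged) was converted to z-scores against 500 random hg19 background probes. Variable regions are seed direct-repeat (DR0–DR5) sites, all their single-nucleotide variants and half-site ablations.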

Question: Which PBM binding z-score does the source give for TTACCAAGGTGAAGGTCGTTCATCCCTCTGTAGA here?
Answer: 1.74

Question: With CTACCAAGGTGAACAAGGTCGTTGTTTACTATTC as the sequence, how does the PBM binding z-score read?
Answer: 6.2

Question: With CATACAGGTTCAGCTAGGCCAGAGTAGGGACGGC as the sequence, how does the PBM binding z-score read?
Answer: 1.99

Question: For CGTCCAAGGTCAGAGAGATCAGTGAATGCCGAGT, which PBM binding z-score is on record?
Answer: 3.72

Question: How did the PBM binding z-score turn out when CCTACTGGGCCAAGGTCATTTATCAGTCAAAGCA was run?
Answer: 3.13

Question: How did the PBM binding z-score turn out when TTACCACGGTGAAAGGTCGTTGATGCACGCCTTG was run?
Answer: 1.99

Question: For AGAATGAGGTTAAGATCAGGAAAACAGAATACAT, which PBM binding z-score is on record?
Answer: 1.24

Question: For CGTCCAAGGTCAATGCTAAGTCAGTGAAAGCATT, which PBM binding z-score is on record?
Answer: 3.83

Question: For TCATATAGGTGATACAGGTGAAAGTCGGCATCTA, which PBM binding z-score is on record?
Answer: 1.19

Question: TCAGAGAGGTGAAGGTAACTCAGGTACGCAGTCG was tested. Which PBM binding z-score did it give?
Answer: 0.999

Question: How did the PBM binding z-score turn out when AATACAGGGTCATCGTAGGCCAGACTACGCACAG was run?
Answer: 5.11

Question: CCTTACGGGTCACGAGGTTACAGCACGACGAGCG was tested. Which PBM binding z-score did it give?
Answer: 5.28

Question: Which PBM binding z-score does the source give for TCGAGTAGGTGAGGGGCATTCAGAATGGCGTCGA here?
Answer: -0.0355

Question: Which PBM binding z-score does the source give for CGTCCAAGGTCATAGGAAGTCAGTGAAGACAGAT here?
Answer: 4.21

Question: CGTCCAAGGTCAGCAGGTCCGTGAAAGCGACGTG was tested. Which PBM binding z-score did it give?
Answer: 6

Question: With GATACAGAGTCAAGGCCAGAGTACGCGTATTGAT as the sequence, how does the PBM binding z-score read?
Answer: -0.36

Question: For AGTCAAAGTTCAGCTAGGTAACGTAAGATATGCT, which PBM binding z-score is on record?
Answer: 3.03

Question: With ACTAGCAGGCCAAGGATCACTCAAGATTAGTCCG as the sequence, how does the PBM binding z-score read?
Answer: -0.428

Question: How did the PBM binding z-score turn out when TATTGTAGATCAAGCAGGTTAAGAAAGCCTGAGT was run?
Answer: 0.301

Question: For ATCGAAAGGTCGTCAGGTGAGTATACAGAAAGGC, which PBM binding z-score is on record?
Answer: 3.72

Question: ACTAGTTGGTCTGCTGAGGTCACACACAATTCGG was tested. Which PBM binding z-score did it give?
Answer: 3.54

Question: With TCAGACAGGTGAAGGTAACTCGGGTACGCAGTCG as the sequence, how does the PBM binding z-score read?
Answer: 1.45

Question: With TCGAGTAGGTTAGGGGCACTCAGAATGGCGTCGA as the sequence, how does the PBM binding z-score read?
Answer: -0.143

Question: With CCTACTGGGCCACGAAAGGTCATTGACTCAGTGA as the sequence, how does the PBM binding z-score read?
Answer: 4.12

Question: TAGCCTAGGTCTTGGGCCAGTATACCACGCGAAC was tested. Which PBM binding z-score did it give?
Answer: -0.455

Question: With TCTTGTAGATCAAGCGGGTTAAGAAAGCCTGAGT as the sequence, how does the PBM binding z-score read?
Answer: 0.54

Question: With CCTACTGGGCCAAGATCATTGATCAGTCAAAGCA as the sequence, how does the PBM binding z-score read?
Answer: -0.601

Question: How did the PBM binding z-score turn out when CCGACTGGGGCATAAGGTTACAATAAGCCAGCCC was run?
Answer: 0.392

Question: Which PBM binding z-score does the source give for GCTTGGAGGACAAGGTCAGAGCTTTGTCCGTAGA here?
Answer: 1.41

Question: ATCGAAAGGTTGAAGGTGAGTATACCCACCCGAA was tested. Which PBM binding z-score did it give?
Answer: 0.806

Question: For CTACCAAGGTGAACAAGGTCGTTGGTTACTATTC, which PBM binding z-score is on record?
Answer: 5.92

Question: Which PBM binding z-score does the source give for CCTAGGAGGACAGAAGGTCAGAGCTGTCCGCTTT here?
Answer: 1.09

Question: With GCTGGTTGGTCAGTAAAAGGTCACACACCGGTCG as the sequence, how does the PBM binding z-score read?
Answer: 4.02

Question: With AGTCAAAGTTCACTAGGTAACGGAAGATTCAGCT as the sequence, how does the PBM binding z-score read?
Answer: 3.97

Question: With CCGACTGGGGCAGAAAGGTTCCCATACCATCCGG as the sequence, how does the PBM binding z-score read?
Answer: -0.573

Question: For AGAACGAGGGCAATGGGTTGATAGCACGGGTGGC, which PBM binding z-score is on record?
Answer: 5.47

Question: Which PBM binding z-score does the source give for CGTCGAAGGTCAGCAGGTCAGTGAAAGCGACGTG here?
Answer: 3.61

Question: CCTGCTCGGTCATGGTCAGCTAATCTACAGTATG was tested. Which PBM binding z-score did it give?
Answer: -0.315

Question: How did the PBM binding z-score turn out when ACTATTAGTTGGGACGAGGGCAACCGATAGGTTG was run?
Answer: 0.564

Question: GCTCGGAGGACAGGGTCAGAGCTTTGTCCGTAGA was tested. Which PBM binding z-score did it give?
Answer: 1.08
